Data reported in PubChem BioAssay (NCATS).
Records with an inconclusive call do not appear. Activity calls are given as the source filed them. The call rests on the fitted dose curve; in most records, active means well fitted curve in the direction sought with a large enough effect; inconclusive means small, poorly fitted or top-dose-only effect, or another doubt; inactive means no such curve, though single readings can be large; an effect the other way counts as inactive or inconclusive.

Assays:
[1] = U-118MG Cancer Cell Toxicity qHTS against the NCATS CANVASS Library (AID 1347351); details: U-118MG viability, CellTiter-Glo luminescence, 72 h; series mostly up to 38.3 µM
Method in brief: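 ATP content after 72 h treatment, detected by CellTiter-Glo luminescence (15min room-temperature development), reflects cell viability. Wells contained 1000 cells and received compounds at 11 concentrations.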

[2] = COV-362 Cancer Cell Toxicity qHTS against the NCATS CANVASS Library (AID 1347352); details: COV-362 viability, CellTiter-Glo luminescence, 72 h; series mostly up to 38.3 µM
Method in brief: (§1)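 Cells at 1000/well were given compound 4 h after plating in an 11-point series. Viability was read by CellTiter-Glo luminescence after 72 h at 37 degrees C.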

[3] = A2780 Cisplatin Sensitive Ovarian Cancer Cell Toxicity qHTS against the NCATS CANVASS Library (AID 1347353); details: A2780 ovarian cancer viability, ATPLite luminescence, 72 h; at 46.1 µM (top of the series); further: nearly all actives have a fitted effect of over 60% in size
Method in brief: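 A2780 cells, 750/well, settled 4 h at 37 °C, then treated with an 11-point compound series for 72 h. Viability was read as ATPLite luminescence after 10 min at room temperature, with bortezomib as control.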

[4] = UWB1.289-WTBRCA1 Cancer Cell Toxicity qHTS against the NCATS CANVASS Library (AID 1347354); details: UWB1.289-WTBRCA1 viability, CellTiter-Glo luminescence, 72 h; at 38.3 µM (top of the series)
Method in brief: as §1

[5] = HEK-293 Cancer Cell Toxicity qHTS against the NCATS CANVASS Library (AID 1347355); details: HEK-293 viability, CellTiter-Glo luminescence, 72 h; at 46.1 µM (top of the series); further: nearly all actives have a fitted effect of over 65% in size
Method in brief: as §1

[6] = HPAF-II 24hr Apoptosis Induction qHTS against the NCATS CANVASS Library (AID 1347356); details: HPAF-II caspase-3/7 Caspase-Glo luminescence; series mostly up to 46.1 µM
Method in brief: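 HPAF-II cells (500/well) exposed to compounds in 11-point series for 24 h at 37 degrees C; caspase-3/7 activity read by Caspase-Glo luminescence after 15 min at room temperature. Doxorubicin titration as control.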

[7] = HEK293 18hr Apoptosis Induction qHTS against the NCATS CANVASS Library (AID 1347357); details: HEK293 caspase-3/7 Caspase-Glo luminescence; series mostly up to 46.1 µM
Method in brief: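 HEK293 cells (500/well, DMEM + 10% FBS) treated with an 11-point series for 18 h at 37 degrees C. Caspase-3/7 activity read by Caspase-Glo luminescence after 15 min at room temperature.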

[8] = HPAF-II 12hr Apoptosis Induction qHTS against the NCATS CANVASS Library (AID 1347358); details: HPAF-II caspase-3/7 Caspase-Glo luminescence; series mostly up to 46.1 µM
Method in brief: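 HPAF-II cells, 500/well in DMEM + 10% FBS, exposed 12 hours at 37 degrees C to compound (11-point). Caspase-Glo 3/7 added for 15 min at room temperature; luminescence reflects caspase-3/7 activity.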

[9] = HEK293 24hr Apoptosis Induction qHTS against the NCATS CANVASS Library (AID 1347359); details: HEK293 caspase-3/7 activation, Caspase-Glo luminescence; series mostly up to 46.1 µM
Method in brief: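 HEK293 cells, 500 per well, exposed to an 11-point compound series for 24 hours at 37 degrees C. Caspase 3/7 activity read by Caspase-Glo luminescence (DEVD substrate) after 15 min at room temperature.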

[10] = HPAF-II 18hr Apoptosis Induction qHTS against the NCATS CANVASS Library (AID 1347360); details: HPAF-II caspase-3/7 luminescence; series mostly up to 46.1 µM
Method in brief: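 HPAF-II cells at 500/well were exposed for 18 h at 37 C to an 11-point compound series. Caspase-3/7 activity was read by Caspase-Glo luminescence after 15 min at RT.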

[11] = HEK293 12hr Apoptosis Induction qHTS against the NCATS CANVASS Library (AID 1347361); details: HEK293 caspase-3/7 Caspase-Glo luminescence; series mostly up to 46.1 µM
Method in brief: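 HEK293 cells (500/well) were exposed to an 11-point qHTS concentration series for 12 hours at 37 degrees C. Caspase-3/7 activity was then read by DEVD-substrate luciferase luminescence after 15 min at room temperature.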

[12] = test system: NAD(P)H diaphorase (Clostridium kluyveri); assay: Diaphorse counterscreen qHTS: Assay Interference Panel against the NCATS CANVASS Library (AID 1347362); details: Diaphorase enzyme, resazurin to resorufin fluorescence; series mostly up to 57.5 µM
Method in brief: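 Clostridium kluyveri diaphorase in PBS + 0.01% Tween-20 preincubated 15 min with compounds. Resazurin and NADH then added for 5 min at room temperature in the dark; resorufin fluorescence read (ex 525, em 598).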

[13] = molecular target: Luciferin 4-monooxygenase (Photinus pyralis) (UniProt P08659); assay: Firefly luciferase counterscreen qHTS: Assay Interference Panel against the NCATS CANVASS Library (AID 1347363); details: purified firefly luciferase, luminescence inhibition, 5 min; series mostly up to 57.5 µM
Chain of Luciferin 4-monooxygenase (Photinus pyralis) (P08659 whole entry, looked up): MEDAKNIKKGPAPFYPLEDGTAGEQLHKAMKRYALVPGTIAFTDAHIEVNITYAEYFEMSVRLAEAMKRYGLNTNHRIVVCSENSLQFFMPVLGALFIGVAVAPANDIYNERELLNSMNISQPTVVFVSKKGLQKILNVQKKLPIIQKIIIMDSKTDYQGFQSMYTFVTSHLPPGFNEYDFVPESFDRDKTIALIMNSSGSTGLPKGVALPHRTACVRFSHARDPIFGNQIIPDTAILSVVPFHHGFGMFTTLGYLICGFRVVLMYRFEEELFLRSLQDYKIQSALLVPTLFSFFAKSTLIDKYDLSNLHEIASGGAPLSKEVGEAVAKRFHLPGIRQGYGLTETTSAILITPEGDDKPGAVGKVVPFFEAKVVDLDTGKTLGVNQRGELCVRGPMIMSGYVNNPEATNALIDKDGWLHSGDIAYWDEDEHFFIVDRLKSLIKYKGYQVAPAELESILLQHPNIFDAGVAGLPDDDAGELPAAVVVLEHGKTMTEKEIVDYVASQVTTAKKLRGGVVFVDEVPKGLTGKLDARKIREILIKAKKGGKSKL
Method in brief: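 Purified P. pyralis luciferase (0.04 ug/mL, 4x reagent) added to Tris-acetate buffer with 0.013 mM D-luciferin, 0.013 mM ATP and 13.3 mM Mg-acetate; compounds preincubated 15 min, then luminescence read after 5 min, RT.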

[14] = KB-8-5-11 Cancer Cell Toxicity qHTS against the NCATS CANVASS Library (AID 1347364); details: KB-8-5-11 MDR cells viability, CellTiter-Glo, 72 h; at 46.1 µM (top of the series); further: nearly all actives have a fitted effect of over 75% in size
Method in brief: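 KB-8-5-11 cells, 500/well in DMEM + 10% FBS, given compounds in an 11-point series. Incubated 72 h at 37 °C. Viability by CellTiter-Glo luminescence. Confirmation also run with 1 uM tariquidar.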

[15] = KB-3-1 Cancer Cell Toxicity qHTS against the NCATS CANVASS Library (AID 1347366); details: KB-3-1 viability, CellTiter-Glo luminescence, 72 h; at 46.1 µM (top of the series); further: nearly all actives have a fitted effect of over 75% in size
Method in brief: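 KB-3-1 cells (500/well) in DMEM with 10% FBS were exposed to compounds for 72 h at 37C. Viability was read by CellTiter-Glo luminescence.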

[16] = qHTS for ATAD5 Agonist screened against the NCATS CANVASS Library (AID 1347367); details: HEK293T ATAD5-luciferase reporter, luminescence, 16 h; series mostly up to 46.1 µM;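 further: luciferase reporter driven by ATAD5 which rises upon DNA damage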
Method in brief: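 Luciferase reporter under ATAD5 control, stably integrated in HEK293T cells (2000/well). Compounds (11 points) incubated 16 h at 37C; viability read first by CellTiter-Fluor, then luminescence reporting ATAD5 activation. MMS positive control.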

[17] = MCF7 Cancer Cell Toxicity qHTS against the NCATS CANVASS Library (AID 1347369); details: MCF7 viability, ATP luminescence (CellTiter-Glo), 72 h; at 46 µM (top of the series)
Method in brief: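 MCF7 cells (500/well) were exposed 72 h at 37 °C to compounds in an 11-point series. Viability was read as ATP content by CellTiterGlo luminescence.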

[18] = qHTS for ATAD5 Antagonist screened against the NCATS CANVASS Library (AID 1347370); details: HEK293T-ATAD5-luc, 5-FUrd stimulated, luminescence, 16 h; series mostly up to 46.1 µM;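 further: HEK293T cells carrying an ATAD5 luciferase reporter co-treated with 10 µM 5-fluorouridine; nearly all actives have a fitted effect of over 65% in size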
Method in brief: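 HEK293T cells with stably integrated ATAD5-luciferase reporter, 2000/well, 5 h attachment; compounds plus 10 µM 5-fluorouridine, 16 h at 37 °C. Luciferase luminescence read, with CellTiter-Fluor viability read first.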

[19] = J3T Cancer Cell Toxicity qHTS against the NCATS CANVASS Library (AID 1347371); details: J3T dog glioma viability, ATP luminescence, 72 h; series mostly up to 46.1 µM;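 further: J3T is a canine glioma cancer cell line seeded at 500 cells per well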
Method in brief: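 J3T dog glioma cells, 500 per well, treated 72 h at 37C with compounds (11-point qHTS); viability from ATP content by CellTiterGlo luminescence; bortezomib titration as control.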

[20] = molecular target: Nuclear receptor subfamily 1 group I member 3 (Homo sapiens) (UniProt Q14994); assay: qHTS for Constitutive Androstane Receptor (CAR) Antagonist screened against the NCATS CANVASS Library (AID 1347372); details: HepG2-hCAR-CYP2B6 luciferase, CITCO-stimulated antagonist mode; series mostly up to 46.1 µM;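 further: cells stimulated with 50 nM CITCO agonist so inhibition reflects antagonism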
Chain of Nuclear receptor subfamily 1 group I member 3 (Homo sapiens) (Q14994 whole entry, looked up): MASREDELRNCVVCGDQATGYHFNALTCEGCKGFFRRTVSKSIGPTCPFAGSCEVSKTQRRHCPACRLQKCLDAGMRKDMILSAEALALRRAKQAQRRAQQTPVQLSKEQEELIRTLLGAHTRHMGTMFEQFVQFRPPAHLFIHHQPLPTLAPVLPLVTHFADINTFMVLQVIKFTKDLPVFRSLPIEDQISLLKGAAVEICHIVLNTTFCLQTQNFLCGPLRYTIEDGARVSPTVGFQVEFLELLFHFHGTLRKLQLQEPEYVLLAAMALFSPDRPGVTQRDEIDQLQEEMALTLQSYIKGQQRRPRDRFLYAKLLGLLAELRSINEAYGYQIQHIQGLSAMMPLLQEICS
Method in brief: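 HepG2 cells stably carrying hCAR and CYP2B6-2.2kb luciferase reporter, 2500 cells/well, compound with 50 nM CITCO agonist for 24hr at 37C. ONE-Glo luminescence measured CAR activity; CellTiter-Fluor read viability.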

Measured: outcome

CN1CCC[C@@H]1c1cccnc1
inactive: all assays above
